Measured values reported in PubChem BioAssay (Tox21).
Active and inactive are the calls of the source. The call rests on the fitted dose curve; in most records, active means well fitted curve in the direction sought with a large enough effect in the repeat runs; inconclusive means weak or mixed curves; inactive means flat fitted curve, though single readings scatter.

Assay: qHTS assay to test for compound auto fluorescence at 460 nm (blue) in HepG2 cells (AID 720687)
Conditions: autofluorescence 405/460 nm, 1 h; series mostly up to 91.3 µM
Source text: U.S. Tox21 Program National Center for Advancing Translational Sciences [NCATS] NIH Chemical Genomics Center [NCGC] U.S. Environmental Protection Agency [EPA] National Institutes of Environmental Health Sciences [NIEHS] National Toxicology Program [NTP] U.S. Food and Drug Administration [FDA] Tox21 Assay Overview: Compound auto fluorescence often interferes with screening of the compound library against various biological targets and signaling pathways. Some of these compounds may have fluorophoric properties. Such properties may interfere with the assay outputs resulting in false positives and/or negatives. To decrease such complications and ensure the compound activities are relevant in terms of biological response, the Tox21 10K compound library was screened for auto fluorescence. From the fluorophores used as reporter signals in our screening assays, the auto fluorescence equivalencies of compounds against three fluorophores have been evaluated: Triamterene, Fluorescein and Rose Bengal sodium for blue, green and red fluorescence, respectively. The fluorescence intensities were measured using Excitation/Emission wavelengths at 405/460nm, 485/535nm and 540/590nm for blue, green and red labels, respectively. This assay includes the blue fluorescence data.
Tox21 Assay Protocol Summary: 2,000 HepG2 cells in 5 uL of culture medium (MEM containing 10% FBS) per well were dispensed into black wall/clear bottom 1536-well plates using a Multidrop Combi Dispenser (ThermoFisher Scientific, Waltham, MA). The assay plates were incubated overnight at 37 C to allow cell attachment to the well bottom, followed by the transfer of 23 nL compound or DMSO vehicle by a pintool work station (Kalypsys , San Diego, CA). After the assay plates were incubated for 1 hr at 37 C and 5% CO2, fluorescence intensities in the assay plates were measured by an Envision (PerkinElmer, Shelton, CT) plate reader using three labels for measuring blue, green and red fluorescence at […] 460, 535 and 590 nm respectively.

SMILES | outcome
CCOP(=S)(OCC)O/N=C(\C#N)c1ccccc1 | inactive
C[C@]12CCC(=O)C(O)=C1CC[C@@H]1[C@@H]2CC[C@]2(C)C(=O)CC[C@@H]12 | inactive
Nc1ccncc1 | inactive
CCCCNC(=O)n1c(NC(=O)OC)nc2ccccc21 | inactive
Cc1ccc(N)c(N)c1 | inactive
NNC(N)=S | inactive
Brc1ccc(Oc2cc(Br)c(Br)cc2Br)c(Br)c1 | inactive
Nc1cccnc1 | inactive
CC(C)C(=O)OCC(C)(C)C(OC(=O)C(C)C)C(C)C (stereo not given) | inactive
O=C(CCl)c1ccccc1 | inactive
C=C(C)[C@H]1Cc2c(ccc3c2O[C@@H]2COc4cc(OC)c(OC)cc4[C@@H]2C3=O)O1 | inactive
Nc1ccc(Cl)cc1N | inactive
O=[N+]([O-])c1cccc2ccccc12 | inactive
O=C(O)C(F)(F)C(F)(F)C(F)(F)C(F)(F)C(F)(F)C(F)(F)C(F)(F)F | inactive
CCN(CC)C(=O)/C(Cl)=C(\C)OP(=O)(OC)OC | inactive
O=S(=O)(Oc1ccc(Cl)cc1)c1ccc(Cl)cc1 | inactive
C[C@]12CCC(=O)C[C@@H]1CC[C@@H]1[C@@H]2CC[C@]2(C)[C@@H](O)CC[C@@H]12 | inactive
C=CCc1ccc2c(c1)OCO2 | inactive
CCCCN(CCCC)N=O | inactive
CCC(CC)Nc1c([N+](=O)[O-])cc(C)c(C)c1[N+](=O)[O-] | inactive

SMILES | outcome
Clc1nc(Cl)nc(Cl)n1 | inactive
COP(=S)(OC)Oc1ccc([N+](=O)[O-])cc1 | inactive
Cc1ccc(OP(=O)(Oc2ccc(C)cc2)Oc2ccc(C)cc2)cc1 | inactive
Nc1ccc(Cl)c(Cl)c1 | inactive
c1ccc(P(c2ccccc2)c2ccccc2)cc1 | inactive
CCOCN(C(=O)CCl)c1c(C)cccc1CC | inactive
Cc1cc(Cl)ccc1OCCCC(=O)O | inactive
CCOC(=S)S | inactive
NNC(=S)NN | inactive
CC(C)Oc1cc(-n2nc(C(C)(C)C)oc2=O)c(Cl)cc1Cl | inactive
COP(=O)(OC)OC | inactive
CC(C)(C)c1ccccc1O | inactive
Cc1cccc(N)c1N | inactive
CCOc1cc(C=O)ccc1O | inactive
COc1ccc(C=O)cc1 | inactive
O=C1C=CC(=O)C=C1 | inactive
c1ccc(-c2cccc(-c3ccccc3)c2)cc1 | inactive
Oc1cc(Cl)ccc1Oc1ccc(Cl)cc1Cl | inactive
CCC(C)c1cc([N+](=O)[O-])cc([N+](=O)[O-])c1O (stereo not given) | inactive
CCc1cccc(CC)c1N(COC)C(=O)CCl | inactive
